{
  "source": "PubChem BioAssay (EPA / NIEHS)",
  "note": "Values joined by “and” are separate entries in the source; they are usually repeats but may differ in a detail not shown here. Identical values can stand only once. Inconclusive results are not listed. Active and inactive are the calls of the source. Rule for the calls: active = hit-call score of the fitted dose curve at least 0.9, where 1 is the maximum; inconclusive = response in the unintended direction; inactive = score below 0.9.",
  "data": [
    {"biological_target": "Cellular tumor antigen p53 (Homo sapiens) (UniProt P04637)", "sequence (P04637 whole entry, looked up, the tested form may be a part)": "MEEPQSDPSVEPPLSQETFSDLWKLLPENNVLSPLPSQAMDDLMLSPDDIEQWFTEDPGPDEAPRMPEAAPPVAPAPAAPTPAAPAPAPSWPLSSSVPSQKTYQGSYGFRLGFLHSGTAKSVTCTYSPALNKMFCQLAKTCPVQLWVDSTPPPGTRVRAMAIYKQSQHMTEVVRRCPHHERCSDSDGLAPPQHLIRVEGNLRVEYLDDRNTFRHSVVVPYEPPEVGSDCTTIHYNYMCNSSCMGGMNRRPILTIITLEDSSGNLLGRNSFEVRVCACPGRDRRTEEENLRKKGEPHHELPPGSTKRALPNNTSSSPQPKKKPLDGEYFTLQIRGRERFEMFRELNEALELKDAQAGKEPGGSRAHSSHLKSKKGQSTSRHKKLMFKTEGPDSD", "experiment": "TOX21_p53_BLA_p4_ratio: Tox21 HCT-116 p53 Agonism Beta-lactamase Assay, Ratio, Phase 4 (AID 2283601)", "excerpt": "TOX21_p53_BLA_p4 is a cell-based, single-readout assay that uses HCT116, a human intestinal cell line, […] in a 1536-well plate.TOX21_p53_BLA_p4_ratio is an assay readout measuring reporter gene via receptor activity and designed using inducible reporter (beta lactamase induction) detected with GAL4 b-lactamase reporter gene. The signal is derived from the ratio of cleaved (ch2) to uncleaved (ch1)reporter gene substrate used as the measure of target activity.Data from the assay component TOX21_p53_BLA_p4_ratio was analyzed into 1 assay endpoint. This assay endpoint, TOX21_p53_BLA_p4_ratio, was analyzed in the positive analysis fitting direction relative to DMSO as the negative control and baseline of activity. Using a type of inducible reporter, gain-of-signal activity can be used to understand changes in the reporter gene as they relate to the gene TP53. Furthermore, this assay endpoint can be referred to as a primary readout, because this assay has produced multiple assay endpoints where this ratio serves a reporter gene function to understand target activity. To generalize the intended target to other relatable targets, this assay endpoint is annotated to the DNA binding intended target family, where the subfamily is tumor suppressor.\nThawing Method: Place 14 mL of pre-warmed thaw medium into a 15 mL of conical tub. Remove the vial of cells to be thawed from liquid nitrogen and thaw rapidly by placing at 37C in a water bath with gentle agitation for 1-2 minutes. Decontaminate the vial by wiping with 70% ethanol before opening in a biological safety cabinet. Transfer the vial contents drop-wise into 14 mL of thaw medium in a sterile 15-mL conical tub. Centrifuge cells at 900 rpm for 4 minutes and resuspend in thaw medium. Transfer contents to the T75 tissue culture flask containing Thaw Medium and place flask in a humidified 37C/5% CO2 incubator. Switch to growth medium at first passage.Propagation Method: Aspirate medium, rinse once in DPBS, add 0.25% Trypsin/EDTA and swirl to coat the cell evenly. Add an equal volume of Growth Medium to inactivate Trypsin after 2-3 minutes incubation at 37C. Centrifuge cells at 900 rpm for 4 minutes and resuspend in growth medium. Cell should be passage or fed at least twice a week.Assay Protocol: Harvest cells from culture in growth medium and resuspend in assay medium. 2.2 Dispense 4000 cells/5 uL/well into 1536-well black/clear bottom plates using a Multidrop dispenser. After the cells were incubated at 37C for 5 hours, 23 nL of compounds dissolved in DMSO were transferred to the assay plate by a PinTool resulting in a 217-fold dilution. Incubate the plates for 16 hours at 37C, 5% CO2. Add 1 uL of 6X LiveBLAzer FRET B/G (CCF4-AM) Substrate Mixture to each well using a BioRAPTR dispenser and incubate the plates at room temperature for 2 hours. Measure fluorescence intensity at 460 and 530 nm emission and 405 nm excitation by an Envision detector. Data is expressed as the ratio of 460nm/530nm emissions. Add 4 uL of Cell-titer Glo to each well using BioRAPTR and incubate the plates at room temperature for 2 hours. Measure fluorescence intensity by a VewLux plate reader.", "values": [
      {"compound": "C=C(C)OC(C)=O", "outcome": "inactive"},
      {"compound": "CC1(C)[C@@H]2CC[C@@]1(C)C(=O)C2", "outcome": "inactive"},
      {"compound": "CCCCCCCCCCCCCCCCCCOS(=O)(=O)O", "outcome": "inactive"},
      {"compound": "Oc1ccc(-c2ccccc2)c(Cl)c1", "AC50": "76.2 µM (active)"},
      {"compound": "CC(C)(CO)COC(=O)C(C)(C)CO", "outcome": "inactive"},
      {"compound": "Cc1noc(NS(=O)(=O)c2ccc(N)cc2)c1C", "outcome": "inactive"},
      {"compound": "CC1=C(O)C(=O)C(C)O1", "note": "(stereo not given)", "outcome": "inactive"},
      {"compound": "O=C1CCCCCCCCCCCN1", "outcome": "inactive"},
      {"compound": "COc1ccc(C(=O)c2ccccc2)c(O)c1", "outcome": "inactive"},
      {"compound": "COc1cc(C)ccc1O", "outcome": "inactive"},
      {"compound": "O=C(OCc1ccccc1)c1ccc(O)cc1", "outcome": "inactive"},
      {"compound": "CCCCOC(=O)C(C)CC", "note": "(stereo not given)", "outcome": "inactive"},
      {"compound": "CC(=O)OC/C=C(/C)CCC=C(C)C", "outcome": "inactive"},
      {"compound": "Nc1ccnc(=O)[nH]1", "outcome": "inactive"},
      {"compound": "C=CC(=O)OCCCCCCCCCC", "outcome": "inactive"},
      {"compound": "C=C1C[C@H]2[C@@H]3C=C(C)C4=CC(=O)CC[C@]4(C)[C@H]3CC[C@]2(C)[C@@]1(OC(C)=O)C(C)=O", "outcome": "inactive"},
      {"compound": "CC(=O)c1ccc(S(=O)(=O)NC(=O)NC2CCCCC2)cc1", "outcome": "inactive"},
      {"compound": "O=C(C=Cc1ccccc1)OCCc1ccccc1", "outcome": "inactive"},
      {"compound": "O=C(Nc1ccccc1)c1cc(Cl)ccc1O", "outcome": "inactive"},
      {"compound": "O=C(O)C1CCC(C(=O)O)CC1", "note": "(stereo not given)", "AC50": "85.8 µM (active)"},
      {"compound": "CCCCNS(=O)(=O)c1ccccc1", "outcome": "inactive"},
      {"compound": "CC(C)[N+](C)(CCOC(=O)C1c2ccccc2Oc2ccccc21)C(C)C", "outcome": "inactive"},
      {"compound": "CCCCC1CCC(=O)O1", "note": "(stereo not given)", "outcome": "inactive"},
      {"compound": "Clc1cc(Cl)c(Cl)c(Cl)c1Cl", "outcome": "inactive"},
      {"compound": "CC(CCC(=O)O)(c1ccc(O)cc1)c1ccc(O)cc1", "outcome": "inactive"},
      {"compound": "O=C(O)/C=C/c1ccccc1", "outcome": "inactive"},
      {"compound": "O=C(Cl)c1c(Cl)c(Cl)c(C(=O)Cl)c(Cl)c1Cl", "outcome": "inactive"},
      {"compound": "CCCCCCCCCCCCc1ccc(O)cc1", "AC50": "28.3 µM (active)"},
      {"compound": "CN(C)c1ccc2nc3ccc(=[N+](C)C)cc-3sc2c1", "AC50": "41.2 µM (active) and 14.4 µM (active) and 28.4 µM (active)"},
      {"compound": "CCOC(=O)c1ccccc1C", "outcome": "inactive"},
      {"compound": "CCCCCCCCCCCC(C)=O", "outcome": "inactive"},
      {"compound": "C=C(C)C(=O)OCC(O)COc1ccc(C(C)(C)c2ccc(OCC(O)COC(=O)C(=C)C)cc2)cc1", "note": "(stereo not given)", "outcome": "inactive"},
      {"compound": "CC(=O)OCC=C(C)C", "outcome": "inactive"},
      {"compound": "Cc1cc(C)n(CO)n1", "outcome": "inactive"},
      {"compound": "Oc1ccccc1Cc1ccccc1O", "outcome": "inactive"},
      {"compound": "Oc1c(Cl)cc(Cl)c(Cl)c1Cl", "AC50": "35.5 µM (active) and 18.8 µM (active)"},
      {"compound": "O=C(O[C@@H]1Cc2c(O)cc(O)cc2O[C@@H]1c1cc(O)c(O)c(O)c1)c1cc(O)c(O)c(O)c1", "outcome": "inactive"},
      {"compound": "C=C(C)C(=O)OCCOC(=O)C(=C)C", "outcome": "inactive"},
      {"compound": "Cc1ccccc1CCO", "outcome": "inactive"},
      {"compound": "CC(C)(c1ccccc1)c1ccc(Nc2ccc(C(C)(C)c3ccccc3)cc2)cc1", "outcome": "inactive"}
    ]}
  ]
}
